Measurements reported in PubChem BioAssay (NCI).
The panel holds about 83,000 compounds, 20% with a hit somewhere; the sample as a whole holds those more often.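 Values shown are percent growth following 48 h exposure of cells in 96-well plates to a single concentration of compound; below 10 was considered active.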 Activity calls are given as the source filed them.

Experiments:
Experiment in all cases: NCI-60 one-dose screen, 48 h (100 = growth as untreated, 0 = no growth, -100 = all killed)
Conditions in all cases: 10 µM
[1] = system: DU-145 prostate
[2] = system: K-562 leukemia
[3] = system: MALME-3M melanoma
[4] = system: MDA-MB-231 breast
[5] = system: RXF 393 renal
[6] = system: SF-268 CNS
[7] = system: SF-295 CNS
[8] = system: SF-539 CNS
[9] = system: M14 melanoma
[10] = system: HCT-15 colon
[11] = system: HT29 colon
[12] = system: SNB-75 CNS
[13] = system: SNB-19 CNS
[14] = system: PC-3 prostate
[15] = system: SK-MEL-5 melanoma
[16] = system: UACC-62 melanoma
[17] = system: LOX IMVI melanoma
[18] = system: SK-MEL-28 melanoma
[19] = system: U251 CNS
[20] = system: UACC-257 melanoma

Measured: growth

O=C1/C(=C/c2cccc(F)c2)Cc2ccccc21
inactive: [1] 113% | [2] 106% | [3] 106% | [4] 112% | [5] 99.4% | [6] 112% | [7] 77.9% | [8] 110% | [9] 98.8% | [10] 93.7% | [11] 94.6% | [12] 89.4% | [13] 98.7% | [14] 90% | [15] 99.4% | [16] 99.2% | [17] 96.7% | [18] 105%

c1cnc2[nH]cc(-c3nc(-c4ccsc4)cs3)c2c1
inactive: [1] 98.8% | [2] 109% | [3] 121% | [4] 85.6% | [5] 98.3% | [6] 79.9% | [7] 101% | [8] 93.7% | [9] 104% | [10] 86.1% | [11] 104% | [12] 90.7% | [13] 102% | [19] 90.4% | [15] 81.6% | [17] 96.2% | [18] 122%

COCCn1cc(-c2nc(-c3cccnc3)cs2)c2cc(F)ccc21
inactive: [1] 90.4% | [2] 95.2% | [3] 99.8% | [4] 92.3% | [5] 99.5% | [6] 90.7% | [7] 95.6% | [8] 80.9% | [9] 96.2% | [10] 76.4% | [11] 72.3% | [12] 94.4% | [13] 97.3% | [19] 90.2% | [15] 82.9% | [16] 89.2% | [17] 90.7% | [18] 97.2%

CCOC(=O)c1sc2ncnc(Nc3ccc(NC(=O)Nc4ccc(Cl)cc4)cc3)c2c1C
inactive: [1] 54% | [2] 83.7% | [3] 26.4% | [4] 23.8% | [5] 19.4% | [6] 72.1% | [7] 33.1% | [9] 64.8% | [10] 33.9% | [11] 43% | [12] 17.6% | [13] 73.7% | [19] 26.3% | [15] 32.2% | [16] 78.8% | [17] 44.4% | [18] 79.5%
active: [8] -1.23%

O=C1C=C(Nc2cccc(Br)c2)c2ccccc2C1=O
inactive: [1] 22.4% | [2] 21.4% | [3] 47.2% | [4] 54.6% | [5] 31.8% | [6] 58% | [8] 15% | [20] 79.4% | [9] 14.4% | [10] 22.7% | [11] 111% | [12] 12% | [13] 43.6% | [19] 31.3% | [14] 37.4% | [15] 15.8% | [16] 46.8% | [17] 37.5% | [18] 56.7%

CC(C)(C)c1ccc(S(=O)(=O)N[C@H]2CC[C@H]3[C@@H]4CCc5cc(O)ccc5[C@H]4CC[C@]23C)cc1
inactive: [1] 62.9% | [2] 17% | [3] 25.6% | [4] 33.7% | [5] 12% | [6] 50.9% | [8] 78.7% | [20] 68.7% | [9] 45.8% | [10] 34.7% | [11] 10.2% | [12] 55.4% | [13] 80.6% | [14] 30.6% | [15] 40.4% | [16] 61.2% | [18] 79.1%

CSc1ccc(-c2cc(-c3ccc(NC(=O)CCCN4CCCC4)cc3)nc(-c3ccc(NC(=O)CCCN4CCCC4)cc3)c2)cc1
active: [2] -36.4% | [4] -4.05%
inactive: [1] 104% | [3] 88.4% | [5] 51.1% | [6] 48.6% | [8] 75.7% | [20] 95.3% | [9] 88.4% | [10] 88.6% | [11] 21.9% | [12] 45.2% | [13] 49.2% | [14] 40.8% | [15] 91.8% | [16] 93.4% | [18] 94.7%

O=C(CCCCNC(=O)c1nc(-c2ccccc2)n(-c2ccccc2)n1)NO
inactive: [1] 98.6% | [2] 81.7% | [3] 23.5% | [4] 86.2% | [5] 84.2% | [6] 90.1% | [7] 93.6% | [8] 65.1% | [9] 66.8% | [10] 91.3% | [11] 73.6% | [12] 70.8% | [13] 86% | [19] 65.9% | [15] 62.2% | [16] 37.5% | [17] 96.9% | [18] 75.2%

C=C/C(C)=C/C[C@]1(C)[C@H](C)[C@@H](OC(=O)CCC)[C@H](O)[C@@]23C(=C[C@H](OC)C[C@@H]12)[C@@H](OC(=O)CCC)O[C@H]3OC(C)=O
inactive: [1] 14.3% | [2] 10.3% | [13] 27.4%
active: [3] -63.7% | [4] -62.7% | [5] -89.4% | [6] -8.13% | [7] -59.6% | [8] -74.4% | [9] -45.7% | [10] -67.4% | [11] -66.9% | [12] -84.1% | [19] -22% | [15] -88% | [16] -78.3% | [17] -66.4% | [18] -49.8%

COc1ccc([C@H]2[C@H](C(=O)Nc3cccnc3)c3ccccc3C(=O)N2c2ccccc2)cc1
inactive: [1] 107% | [2] 99.9% | [3] 108% | [4] 95.9% | [5] 94.2% | [6] 93.9% | [7] 70.7% | [8] 114% | [9] 86.2% | [10] 78.1% | [11] 81.3% | [12] 98.9% | [13] 88.4% | [19] 74.8% | [15] 79.4% | [16] 92.3% | [17] 92.5% | [18] 102%

COc1ccc(-c2cc(-c3cc(OC)ccc3OC)nc(N)c2C#N)cc1
inactive: [1] 96.2% | [2] 89.5% | [3] 36.9% | [4] 56.3% | [5] 70.5% | [6] 40.1% | [7] 64.7% | [8] 57.8% | [9] 79.8% | [10] 51.2% | [11] 60.7% | [12] 16.3% | [13] 48.8% | [19] 61.2% | [15] 63% | [16] 42.3% | [17] 58.6% | [18] 88.5%

Cc1ccc(C2=NN(c3ccc(S(C)(=O)=O)cc3)C(=O)CC2)cc1
inactive: [2] 11.7% | [3] 45.5% | [4] 47.8% | [5] 15.4% | [6] 55.2% | [20] 50.7% | [9] 10.2% | [11] 11.1% | [13] 55% | [14] 29.3% | [15] 13.9% | [16] 42.9% | [17] 33.7% | [18] 51.4%
active: [1] 6.77% | [8] -7.93% | [12] 8.1%

O=C(Nc1ccccc1)Nc1ncnc2c1ncn2-c1ccccc1
inactive: [1] 99.2% | [2] 98.7% | [3] 76.5% | [4] 68.3% | [5] 95.4% | [6] 92.5% | [7] 31% | [8] 82.8% | [9] 81.4% | [10] 85% | [11] 75.2% | [12] 41.5% | [13] 57.7% | [19] 48.9% | [16] 91.8% | [17] 91% | [18] 94%

COc1ccc2nc(Cl)c(Cn3nnc(Cc4ccccc4)n3)cc2c1
active: [15] -47.2%
inactive: [1] 61.6% | [2] 32.9% | [3] 34.4% | [4] 50.7% | [5] 60.2% | [6] 51.5% | [7] 37.4% | [8] 67.5% | [9] 30.3% | [10] 36.5% | [11] 27.4% | [12] 57.1% | [13] 58% | [19] 53.2% | [16] 35.1% | [17] 42.9% | [18] 47.5%

O=C(CCCNC(=O)c1nc(-c2ccccc2)n(-c2ccccc2)n1)NO
inactive: [1] 108% | [2] 106% | [3] 99.4% | [4] 103% | [5] 103% | [6] 105% | [7] 105% | [8] 107% | [9] 98% | [10] 104% | [11] 90.1% | [12] 107% | [13] 98.1% | [19] 94.6% | [15] 104% | [16] 102% | [17] 97.9% | [18] 109%

c1cncc(-c2csc(-c3c[nH]c4ccccc34)n2)c1
inactive: [1] 103% | [2] 97.7% | [3] 78.8% | [4] 73.5% | [5] 111% | [6] 92.5% | [7] 92.6% | [8] 84.9% | [9] 85.8% | [10] 85.4% | [11] 92.4% | [12] 63.7% | [13] 95.5% | [19] 90.9% | [15] 84.5% | [16] 88.7% | [17] 87% | [18] 103%

Nc1ccccc1NC(=O)c1ccc(CCCC(=O)Nc2ccc(C3CC3N)cc2)cc1 (configuration not stated)
active: [11] 9.38% | [19] 4.65% | [15] -41.1% | [16] -24.8%
inactive: [1] 38.7% | [2] 25.4% | [3] 21.7% | [4] 47.5% | [5] 20.8% | [6] 32.6% | [7] 22.1% | [8] 30.9% | [9] 27% | [10] 87.4% | [12] 66.4% | [13] 49.7% | [17] 12.8% | [18] 18%
